# Compounds without any hit were thinned out: in the full panel of roughly 83,000, 20% have a hit.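 Interpretation: 100, growth as untreated; towards 0, rising growth inhibition; 0, no net growth; 0 to -100, cell death. Compounds scoring below 10 were considered active.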 Activity calls are given as the source filed them.
# Tested on: MOLT-4 leukemia
# Assay: NCI-60 one-dose screen, 48 h (100 = growth as untreated, 0 = no growth, -100 = all killed)
# Conditions: 10 µM unless noted
row,Structure (SMILES),growth
1,CCOc1ccc(NC(=O)Nc2cc(C(C)C)ccc2C)cc1,72.2% (inactive)
2,NS(=O)(=O)c1ccc(-n2nc(-c3ccc(Cl)cc3)ccc2=O)cc1,96.4% (inactive)
3,COC(OC)C1(c2ccccc2)NC(=O)NC1=O (centres undefined),89.1% (inactive)
4,CC1=C[S+](c2ccccc2)c2cccc3cc4ccccc4c1c23 (centres undefined),-23.5% (active)
5,O=C(Nc1ccccc1F)Nc1ccccc1Cl,69.3% (inactive)
6,O=C(C[n+]1ccccc1Cl)c1ccc2c(c1)CCCC2,73.6% (inactive)
7,COc1cc(-c2nc3sc(C)cn3c2/C=C2\C(=O)Nc3ccccc32)c(Br)c(OC)c1OC,39.9% (inactive)
8,CC1(C)N=C(N)N=C(N)N1c1cccc(CCCCc2ccccc2)c1,-35.9% (active)
9,COc1ccc(/C=C2\CS(=O)(=O)C/C(=C\c3ccc(OC)cc3)C2=O)cc1,-16.1% (active)
10,CN1CCN(CC(O)COc2c(Br)c(Br)c(Br)c3c2OC(C)(C)C3)CC1 (centres undefined),18.3% (inactive)
11,CC1(C)N=C(N)N=C(N)N1c1ccc(OCC(=O)Nc2ccccc2)c(Cl)c1,32% (inactive)
12,COc1ccc2c(c1)nnc1c3cccnc3[nH]c21,-21.6% (active)
13,CC(=O)N[C@@H](CNC(=O)c1cc(NC(=O)c2cc(NC(=O)c3cc(NC(=O)c4nccn4C)cn3C)cn2C)cn1C)CC(=O)Nc1cn(C)c(C(=O)Nc2cc(C(=O)Nc3cc(C(=O)Nc4cc(C(=O)NCCCN(C)CCCNC(=O)c5cccc(C(=O)O)c5)n(C)c4)n(C)c3)n(C)c2)n1,120% (inactive)
14,Nc1ccc(S(=O)(=O)Nc2cc(I)cc(I)c2)cc1,-69.4% (active)
